# Positions count from the first letter of the chain named.
# Legend:
# Experiment in all cases: yeast three-hybrid, YBZ-1, SC-Leu-His + 0.5 mM 3-AT, 4 days
# Settings in all cases: tags: N-Gal4 AD-HA kept; label: inside an RPR1-promoter hybrid RNA with tandem MS2 sites; ssRNA
# [1] = biological target: PUM1 PUF domain R1-TWR (Homo sapiens, UniProt Q14671 828-1176, S863T;R864W;Q867R)
# Procedure, shortened: (§1)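 Sequencing with Illumina followed PCR amplification of the repeat regions from transformants grown four days on SC-Leu (input) or SC-Leu-His + 0.5 mM 3-AT (selection). The transformants were strain YBZ-1 with a LexA–MS2 coat fusion and a HIS3 reporter, carrying Pumilio-1 PUF domain libraries and matching RNA elements. The interaction score is the log change in variant frequency from input to selection, computed in log2 with a pseudocount of 1 for absent variants.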
# [2] = biological target: PUM1 PUF domain R8-KWG (Homo sapiens, UniProt Q14671 828-1176, N1122K;Y1123W;Q1126G)
# Procedure, shortened: as §1
# [3] = biological target: PUM1 PUF domain R5-TRK (Homo sapiens, UniProt Q14671 828-1176, C1007T;Q1011K)
# Procedure, shortened: as §1
# [4] = biological target: PUM1 PUF domain R3-VFG (Homo sapiens, UniProt Q14671 828-1176, C935V;R936F;Q939G)
# Procedure, shortened: as §1
# [5] = biological target: PUM1 PUF domain R5-QQG (Homo sapiens, UniProt Q14671 828-1176, C1007Q;R1008Q;Q1011G)
# Procedure, shortened: as §1
# [6] = biological target: PUM1 PUF domain R5-PRF (Homo sapiens, UniProt Q14671 828-1176, C1007P;Q1011F)
# Procedure, shortened: as §1
# [7] = biological target: PUM1 PUF domain R3-CHG (Homo sapiens, UniProt Q14671 828-1176, R936H;Q939G)
# Procedure, shortened: as §1
# [8] = biological target: PUM1 PUF domain R4-EHD (Homo sapiens, UniProt Q14671 828-1176, N971E;Q975D)
# Procedure, shortened: as §1
# [9] = biological target: PUM1 PUF domain R4-SMS (Homo sapiens, UniProt Q14671 828-1176, N971S;H972M;Q975S)
# Procedure, shortened: as §1
# [10] = biological target: PUM1 PUF domain R3-RPR (Homo sapiens, UniProt Q14671 828-1176, C935R;R936P;Q939R)
# Procedure, shortened: as §1
# [11] = biological target: T1, PUM1 PUF domain R6-HWR (Homo sapiens, UniProt Q14671 828-1176, N1043H;Y1044W;Q1047R)
# T1 sequence: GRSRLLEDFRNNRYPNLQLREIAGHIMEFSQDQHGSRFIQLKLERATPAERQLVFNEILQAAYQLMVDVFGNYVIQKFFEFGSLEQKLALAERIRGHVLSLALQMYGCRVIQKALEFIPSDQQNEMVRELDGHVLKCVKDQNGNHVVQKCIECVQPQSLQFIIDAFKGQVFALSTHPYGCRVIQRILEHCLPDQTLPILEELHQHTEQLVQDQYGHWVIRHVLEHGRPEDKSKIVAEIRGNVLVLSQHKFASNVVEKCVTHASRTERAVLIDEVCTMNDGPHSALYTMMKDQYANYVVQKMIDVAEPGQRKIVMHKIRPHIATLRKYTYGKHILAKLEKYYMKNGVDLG
# Procedure, shortened: as §1
# [12] = biological target: PUM1 PUF domain R8-KWK (Homo sapiens, UniProt Q14671 828-1176, N1122K;Y1123W;Q1126K)
# Procedure, shortened: as §1
# [13] = biological target: PUM1 PUF domain R4-TPQ (Homo sapiens, UniProt Q14671 828-1176, N971T;H972P)
# Procedure, shortened: as §1
# [14] = biological target: T2, PUM1 PUF domain R6-FWI (Homo sapiens, UniProt Q14671 828-1176, N1043F;Y1044W;Q1047I)
# T2 sequence: T1 sequence with H216F, R220I
# Procedure, shortened: as §1
# [15] = biological target: PUM1 PUF domain R7-KFN (Homo sapiens, UniProt Q14671 828-1176, S1079K;N1080F;E1083N)
# Procedure, shortened: as §1
# [16] = biological target: PUM1 PUF domain R7-QCR (Homo sapiens, UniProt Q14671 828-1176, S1079Q;N1080C;E1083R)
# Procedure, shortened: as §1
sequence,measurement,setting,value
GGCUAGAACUAGUGGAUCCCCCGGCGCCCGGCGGCUCGAGCCCGGGUAAGUGUAAAUUGUCUGCAUGCCGCCGGGCGCCAUGCCUGCAGGUCGACUCUAGAAAACAUG,binding signal,[1],0.55 log2 enrichment (interaction score)
GGCUAGAACUAGUGGAUCCCCCGGCGCCCGGCGGCUCGAGCCCGGGUAAGUGUAAAUAGUCUGCAUGCCGCCGGGCGCCAUGCCUGCAGGUCGACUCUAGAAAACAUG,binding signal,[2],5.91 log2 enrichment (interaction score)
same,binding signal,[3],4.09 log2 enrichment (interaction score)
same,binding signal,[4],3.82 log2 enrichment (interaction score)
same,binding signal,[5],0.25 log2 enrichment (interaction score)
same,binding signal,[6],3.86 log2 enrichment (interaction score)
same,binding signal,[7],2.43 log2 enrichment (interaction score)
same,binding signal,[8],3.48 log2 enrichment (interaction score)
same,binding signal,[9],2.84 log2 enrichment (interaction score)
same,binding signal,[10],1.87 log2 enrichment (interaction score)
same,binding signal,[11],7.48 log2 enrichment (interaction score)
same,binding signal,[12],5.56 log2 enrichment (interaction score)
GGCUAGAACUAGUGGAUCCCCCGGCGCCCGGCGGCUCGAGCCCGGGUAAGUGUAGAUAGUCUGCAUGCCGCCGGGCGCCAUGCCUGCAGGUCGACUCUAGAAAACAUG,binding signal,[13],1.66 log2 enrichment (interaction score)
GGCUAGAACUAGUGGAUCCCCCGGCGCCCGGCGGCUCGAGCCCGGGUAAGUGAAAAUAGUCUGCAUGCCGCCGGGCGCCAUGCCUGCAGGUCGACUCUAGAAAACAUG,binding signal,[11],1.35 log2 enrichment (interaction score)
same,binding signal,[14],3.65 log2 enrichment (interaction score)
GGCUAGAACUAGUGGAUCCCCCGGCGCCCGGCGGCUCGAGCCCGGGUAAGUCUAAAUAGUCUGCAUGCCGCCGGGCGCCAUGCCUGCAGGUCGACUCUAGAAAACAUG,binding signal,[15],3.14 log2 enrichment (interaction score)
same,binding signal,[16],3.59 log2 enrichment (interaction score)
